CYP2C9 inhib = blocks human cytochrome P450 2C9; P11712; CYP2C9 Supersomes, luciferin-H conversion, luminescence; inhibition, % at 5 µM; 96,000 compounds, 20% hits;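 active = blocking of liver enzyme CYP2C9 beyond about 50% at 5 µM, limit read from the data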
Target sequence (P11712 whole entry, looked up): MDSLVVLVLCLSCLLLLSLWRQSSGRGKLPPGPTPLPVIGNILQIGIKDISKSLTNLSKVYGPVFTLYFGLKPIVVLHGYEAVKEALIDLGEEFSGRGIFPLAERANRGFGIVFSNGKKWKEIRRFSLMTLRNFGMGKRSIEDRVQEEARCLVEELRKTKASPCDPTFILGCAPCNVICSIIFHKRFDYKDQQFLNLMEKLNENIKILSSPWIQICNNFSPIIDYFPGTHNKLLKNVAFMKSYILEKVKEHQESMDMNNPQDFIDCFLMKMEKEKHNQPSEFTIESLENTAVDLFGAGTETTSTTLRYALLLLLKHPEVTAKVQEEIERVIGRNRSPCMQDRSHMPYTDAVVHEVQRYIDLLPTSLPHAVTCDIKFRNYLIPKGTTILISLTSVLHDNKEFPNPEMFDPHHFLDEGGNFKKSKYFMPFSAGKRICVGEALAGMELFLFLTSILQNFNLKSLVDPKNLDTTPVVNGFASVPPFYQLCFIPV
CYP2C19 act = activators of human cytochrome P450 2C19. P33261. recombinant CYP2C19, luciferin-H EGE luminescence; stronger effect = higher value; 0 = fully inhibited enzyme, 1 = untreated enzyme. activation factor at 5 µM. 96,000 tested, under 10 active. AID 1025;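 active = activation factor of at least 2 at 5 µM in the primary screen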
F-actin modifier = cytoskeleton assembly modification. 91,000 compounds, 0.18% hits. AID 836. inhibition, % at 2 µM. HUVEC TNFa F-actin phalloidin imaging, high content;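 active = inhibition above the batch mean plus 3 SD and confirmed as a hit by visual image inspection, cut at about 30% in these data, passing the limit was not always enough; inconclusive = above the inhibition threshold but rejected on visual inspection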
CYP2C19 inhib = human CYP2C19 inhibition; CYP2C19 Supersomes, luciferin-H EGE luminescence, 30 min; 96,000 compounds, 21% hits; AID 778; inhibition, % at 5 µM;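 active = CYP2C19 inhibition above a set limit at 5 µM in the primary screen, cut at about 50% in these data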
CYP2C9 act = CYP2C9 (human) activation; P11712; recombinant CYP2C9, luciferin-H conversion, luminescence; stronger effect = higher value; factor 1 = untreated enzyme, 0 = blocked; activation factor at 5 µM; 96,000 compounds, 1.4% hits;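 active = activation factor of 2 or more for CYP2C9 at a 5 µM dose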
E-sel TNF inh = TNF alpha driven E-selectin expression inhibition | HUVEC TNFa-induced E-selectin immunofluorescence, high content | inhibition, % at 2 µM | 120,000 compounds, 0.71% hits | AID 1246;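 active = inhibition above the batch mean plus 3 SD, and confirmed as a hit on visual image review, cut at about 43% in these data; inconclusive = passes the inhibition cutoff but fails visual image review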
Hits are given with their value; 0 = inactive; ? = inconclusive; - = not tested or not shown. Only some compounds are listed: those with a hit (about 22% of all), similar ones and a draw of the others.

SMILES	CYP2C9 inhib	CYP2C19 act	F-actin modifier	CYP2C19 inhib	CYP2C9 act	E-sel TNF inh
Cc1cccc(CN2C(=O)N/C(=C/c3cc(C)n(-c4cc(C)ccn4)c3C)C2=O)c1	61.2	0	0	0	0	0
Cc1ccc(N(C(C)C(=O)O)S(=O)(=O)c2c(C)n[nH]c2C)cc1 (stereo not given)	0	0	0	0	0	0
COc1nc(Nc2ccc(C(C)=O)cc2)nc(OC)n1	51	0	-	51	0	-
CCc1ccccc1N1CCN(S(=O)(=O)c2ccc(F)c(C)c2)CC1	90.1	0	0	89.9	0	0
CC(C)(C)NC(=O)c1ccc(Sc2ccccc2)c([N+](=O)[O-])c1	92	0	0	70	0	0
COc1ccc(/C=N/n2cncn2)cc1COc1ccc(NC(C)=O)cc1	68.9	0	0	61.1	0	0
Cc1ccc(C)c(C(=O)c2c(C)nc3sccn23)c1	0	0	0	94.8	0	0
COc1ccc(CONS(=O)(=O)c2ccc(NC(C)=O)cc2)cc1Cl	0	0	0	53	0	0
O=C(COC(=O)Cn1cnc2ccccc21)NCCC1=CCCCC1	0	0	-	0	0	0
O=C(NNS(=O)(=O)c1ccc(CCCl)cc1)C(O)(c1ccccc1)c1ccccc1	-	-	-	-	-	0
O=C(Nc1cccnc1)C1CCCN(S(=O)(=O)c2ccccc2)C1 (stereo not given)	0	0	0	64.5	0	0
COC(=O)C1=C(C)N(C)C(C)=C(C(=O)OC)C1c1ccccc1C	96	0	0	98	0	-
O=C(NCCCN1CCCC1=O)c1cc(=O)c2ccccc2o1	0	0	0	0	0	0
O=S(=O)(Nc1nc2ccccc2nc1Nc1ccc2c(c1)OCCO2)c1cccs1	93	0	-	0	0	-
OCCNCCCCOc1cccc(Br)c1	-	-	-	-	-	0
CCSc1nnc(NC(=O)c2cccs2)s1	0	0	-	0	0	0
C=CCn1c(SCC(=O)NCc2ccc3c(c2)OCO3)nc2scc(-c3ccc(F)cc3)c2c1=O	0	0	0	0	0	-
CCOC(=O)c1[nH]ncc1CN1CCCC(C(=O)c2cccc3ccccc23)C1 (stereo not given)	-	-	-	-	-	0
CCC(=O)N(Cc1cc2cc(OC)ccc2[nH]c1=O)c1ccc(C)cc1C	55	0	0	0	0	-
COCCSc1nnc(NC(=O)C2CCCCC2)s1	0	0	0	0	0	-
Cc1cc(C(F)(F)F)n(-c2nc(C(=O)N/N=C/c3ccc(F)cc3)cs2)n1	55	0	0	0	0	0
CCOC(=O)c1c(NC(=O)C2COc3ccccc3O2)sc(C)c1C (stereo not given)	-	-	0	-	-	0
Clc1ccc2[nH]c3c(c2c1)CCc1cn[nH]c1-3	54.9	0	0	0	0	-
CCOc1ccc(NC(=O)CN(c2ccc(OC)cc2)S(C)(=O)=O)cc1	0	0	0	0	0	0
Cc1cc(N)ccc1N1CCCC1	0	0	0	0	0	-
SMILES	CYP2C9 inhib	CYP2C19 act	F-actin modifier	CYP2C19 inhib	CYP2C9 act	E-sel TNF inh
CCOc1ccc(NC(=O)CSc2nnc(CCNC(=O)c3ccc(OC)cc3)n2C)cc1	56.7	0	0	0	0	0
CCn1nc(C(=O)OC(C(=O)c2c[nH]c3ccccc23)c2ccccc2)c2ccccc2c1=O (stereo not given)	74	0	0	0	0	0
CCOC(=O)/C(N=Nc1c(Br)cc(Br)cc1Br)=C(\C)O	0	0	0	0	0	0
COc1ccc(CC(=O)Nc2ccc(S(=O)(=O)NC(C)C)cc2)cc1	59.9	0	0	62.1	0	0
CCn1c(SCC(=O)Nc2ccc(S(N)(=O)=O)cc2)nnc1-c1cccc(OC)c1	0	0	0	0	0	-
Cc1ccc(-c2cc(C(=O)N/N=C\c3cnn(C)c3C)c3ccccc3n2)cc1C	99	0	0	87	0	0
CC(C)(C)C(=O)NC1CCN(S(=O)(=O)c2ccccc2F)CC1	0	0	0	0	0	-
Cc1cc(NC(=O)CN2CCN(c3ccc(O)cc3)CC2)no1	0	0	0	0	0	0
O=C1CC(c2cccc(Cl)c2)CC(O)=C1C=NCCCO (stereo not given)	0	0	0	0	2.7	0
COc1ccc(N=c2oc3cc(O)ccc3cc2C(=O)NCC2CCCO2)cc1 (stereo not given)	52.0	0	0	0	0	0
COc1ccc(S(=O)(=O)NCc2ccc(C(=O)N3CCN(c4ccccn4)CC3)cc2)cc1	0	0	0	0	0	-
O=C(N1CCOCC1)N1CCN(Cc2ccccc2)CC1	0	0	0	82.0	0	-
Cc1c(C(=O)Nc2ccc3c(c2)OCO3)sc2ncn(CC(=O)N3CC(C)CC(C)C3)c(=O)c12 (stereo not given)	79	0	0	0	0	-
CC(=O)Cc1nsc(Nc2ccccc2)n1	0	0	-	77.3	0	0
CCn1c(=O)n(CC)c2cc(S(=O)(=O)Nc3cc(C)cc(C)c3C#N)ccc21	79.5	0	-	62.5	0	0
CCOc1cc(NC(=S)Nc2cccc(C)c2)c(OCC)cc1NC(=O)CC(C)C	0	0	0	0	0	0
CC(C)OC(=O)CSc1nnc(-c2ccc(Cl)cc2Cl)o1	0	0	0	0	0	0
CC(OC(=O)c1ccccc1NS(=O)(=O)c1cccc(C(F)(F)F)c1)C(=O)N(C)Cc1ccccc1 (stereo not given)	-	-	-	-	-	0
Cn1c(Sc2ccc(C(F)(F)F)cc2[N+](=O)[O-])nnc1-c1ccccc1	0	0	0	0	2	0
CC(=O)N(CCN1CCOCC1)Cc1cc2cc3c(cc2nc1Cl)OCO3	-	-	-	-	-	0
CCOC(=O)C1CCCN(c2c(NCCN(CC)c3ccccc3)c(=O)c2=O)C1 (stereo not given)	0	0	0	68	0	-
O=C(c1csc2ccccc12)N1CCN(c2ccccn2)CC1	0	0	0	0	0	0
CSc1cccc(NC(=O)C2CCCN(S(=O)(=O)c3cnc[nH]3)C2)c1 (stereo not given)	93	0	0	98	0	0
Cc1cc(C)nc(-n2nc(C)cc2NC(=O)CNCc2ccccc2)n1	61	0	0	0	0	0
O=C(c1cccs1)N(CCO)Cc1cc2cc3c(cc2[nH]c1=O)OCCO3	0	0	0	0	0	0
O=C(c1ccc(Cl)c(Cl)c1)c1cnc(Nc2ccccc2)s1	0	0	0	0	0	0
COC(=O)c1ccc(NC(=S)NCCc2cccc(C)c2)cc1	79	0	0	77	0	0
Cc1ccc(-c2nc3cc(NS(=O)(=O)c4ccc(C)cc4)ccc3o2)cc1	100	0	0	99	0	0
Cc1ccc(CN(C)C(=O)c2ccccc2Oc2ccccc2)o1	0	0	0	0	0	0
CCN(CC)C(=O)CN1CCC(n2c(C)nc3cc(C(F)(F)F)ccc32)CC1	0	0	0	0	0	0

Screening data as filed in PubChem BioAssay.
